From PubChem BioAssay
An excerpt weighted towards active compounds, which were near 4.6% of everything screened.
TRHR agonist: qHTS for Small Molecule Agonists and Allosteric Enhancers of Human TRH Receptor: Primary Screen for Agonists; TRHR cells, calcium flux fluo-8, FDSS agonist mode; hit rate 0.18% among 360,000; activation, % at 2 µM; Thyrotropin-releasing hormone receptor (Homo sapiens), P34981; further: 0% is about no effect
Target sequence (P34981 whole entry, looked up): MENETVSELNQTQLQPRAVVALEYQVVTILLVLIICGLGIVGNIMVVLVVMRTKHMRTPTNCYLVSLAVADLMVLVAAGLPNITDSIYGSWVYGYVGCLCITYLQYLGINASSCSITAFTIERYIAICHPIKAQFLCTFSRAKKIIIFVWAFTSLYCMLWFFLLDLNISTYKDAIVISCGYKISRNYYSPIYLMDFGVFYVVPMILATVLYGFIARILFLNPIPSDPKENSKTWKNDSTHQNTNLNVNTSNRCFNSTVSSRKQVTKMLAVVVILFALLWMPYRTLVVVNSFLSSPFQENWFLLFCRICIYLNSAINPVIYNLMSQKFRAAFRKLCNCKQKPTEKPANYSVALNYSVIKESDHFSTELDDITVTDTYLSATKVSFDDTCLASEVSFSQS
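TRHR-expressing cells, plated overnight in medium with 10% serum, were loaded with fluo-8 calcium dye at room temperature. After a 10 s baseline, library compound was pin-added and calcium release was recorded kinetically (ex 480/em 530) as agonist response.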
D1 potentiator: Potentiators of Human D1 Dopamine Receptor: qHTS; AID 504651, 2011; potentiation, % at 10 µM; hit rate 0.036% among 360,000; HEK293 TREx D1 cells, calcium flux, dopamine EC20 potentiation; in the data active means potentiation above about 30%; further: 0% is about no effect
TRHR enhancer: qHTS for Small Molecule Agonists and Allosteric Enhancers of Human TRH Receptor: Primary Screen for Enhancers; Thyrotropin-releasing hormone receptor (Homo sapiens), P34981; TRHR cells, fluo-8 calcium fluorescence, EC20 TRH enhancement; enhancement, % at 2 µM; hit rate 0.66% among 360,000; AID 493056, 2011; in the data active means enhancement above about 30%; further: 0% is about no effect
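TRHR-expressing cells loaded with fluo-8 calcium dye were read kinetically (ex 480/em 530) during compound addition, then stimulated with an EC20 of TRH (10 nM final). Enhancement of the Gq-mediated intracellular calcium response was scored.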
D1 antagonist: Antagonist of Human D 1 Dopamine Receptor: qHTS. AID 504652, 2011. hit rate 3.2% among 360,000. activity change, negative = inhibition, % at 10 µM. HEK293 TREx D1 cells, calcium flux, dopamine EC80; stronger effect = lower value. D(1A) dopamine receptor (Homo sapiens), P21728; in the data active means activity change below about -30%; further: on the % scale 0 is the no-effect control and ±100 the full control effect
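Compound effects on dopamine-evoked calcium signalling were measured in tetracycline-induced HEK293 Trex D1 cells. Dopamine at EC80 followed a 180 s compound pre-read, and fluorescence was tracked kinetically for 180 s more.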
D1 ag: Allosteric Agonists of the Human D1 Dopamine Receptor: qHTS; D(1A) dopamine receptor (Homo sapiens), P21728; HEK293 T-REx D1 cells, calcium flux, agonist mode; activation, % at 2 µM; hit rate 1% among 360,000; AID 504660, 2011; further: 0% is about no effect
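Tetracycline-induced HEK293 TREx D1 cells, force-coupled to calcium signalling, were dye-loaded with a no-wash calcium kit. Compound was pin-added after a 10 s baseline. Fluorescence was read kinetically at 1 cycle/s for 180 s, with calcium rises flagged as agonism.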
An asterisk follows results filed as active; . = no result given; ! = repeats disagree. Unless noted, no stated cut-off is given here; in the data, active means activation above about 30%; inactive means the rest.

SMILES	TRHR agonist	D1 potentiator	TRHR enhancer	D1 antagonist	D1 ag
CCN(CC)CCCNC(=O)c1ccc2c(c1)NC(=O)C(CS(=O)(=O)Cc1ccc(F)cc1Cl)N2 (stereo unspecified)	1	-2	1	16	0
COc1ccccc1NC(=O)CSc1oc(-c2cccs2)nc1S(=O)(=O)c1ccccc1	1	1	0	-16	5
O=S(=O)(c1ccc(Br)s1)N1CCN(c2cccc(C(F)(F)F)c2)CC1	1	1	-3	-9	22
Cc1ccccc1NC1=C(Cl)C(=O)N(C2CCCCC2)C1=O	3	3	-1	10	6
CC(C)c1cccc(C(C)C)c1NS(=O)(=O)c1cccs1	-2	1	0	-31*	5
CCc1ccccc1OCc1nc2ccc(S(=O)(=O)N3CCOCC3)cc2[nH]1	-1	0	33*	.	0
COc1ccc2sc(N(Cc3cccnc3)C(=O)CCc3ccccc3)nc2c1	-1	-2	12	.	34*
O=C(NCc1ccc(F)cc1)c1cnc2n(c1=O)CCS2	0	-3	1	-37*	1
CCN(CC)S(=O)(=O)c1ccc2oc(SCc3ccc(F)cc3)nc2c1	-2	-8	-1	-36*	29
Cc1ccc(CCNC(=O)c2ccc3c(c2)N(Cc2ccccc2F)C(=O)c2ccccc2S3=O)cc1 (stereo unspecified)	0	-3	2	-7	7
COc1ccc(Nc2cc(C(=O)NCCCN(C)C3CCCCC3)c3ccccc3n2)c(OC)c1	3	-2	0	-14	34*
N#Cc1c2ccc([N+](=O)[O-])cc2[n+]([O-])n1-c1ccccc1	0	-6	0	-61*	7
CC(=O)Nc1ccc(N2CCc3c(C)c(C#N)c4nc5ccccc5n4c32)cc1	20	1	-1	5	47*
Cc1ccc(NC(=O)N(Cc2cc3cc(C)cc(C)c3[nH]c2=O)CC2COCCO2)cc1 (stereo unspecified)	-1	1	0	-3	-1
C#CCOCCOCCOCCNc1nc(N2CCN(C(=O)CCCCCCCCCCNC(=O)[C@@H](CCC(=O)O)n3cc(CCCCCN)nn3)CC2)nc(N2CCN(C(=O)CCCCCCCCCCNC(=O)[C@H](CO)n3cc(CCCSC)nn3)CC2)n1	2	-3	1	24	17
CN(CC(=O)Nc1ccc(Cl)cc1F)S(=O)(=O)c1ccc2c(c1)n(C)c(=O)c(=O)n2C	-2	-4	8	-24	2
Cc1ccc2c(Sc3ccc(Cl)cc3)c(C(=O)N3CCC(C)CC3)[nH]c2c1	1	1	2	-24	3
Cc1ccc(NC(=O)CSc2n[nH]c(-c3ccc(F)cc3)n2)cc1F	0	-3	2	-11	5
CC1(C)Cc2cccc(OCC(=O)N3CCN(c4ccccc4F)CC3)c2O1	0	-4	7	-69*	4
COc1cc(C(=O)OCc2cc(=O)n3ccsc3n2)cc(OC)c1OC	0	-3	2	22	3
COc1ccc(-n2c(O)c(/C=N/NS(=O)(=O)c3ccc(C)cc3)c3ccccc3c2=O)cc1OC	23	1	2	-6	53*
COc1ccc(NC(=O)CC2C(=O)N(c3ccccc3)C(=O)N2CCc2sccc2C)cc1 (stereo unspecified)	-1	0	-1	-1	2
CC(=O)Nc1sc2c(c1C#N)CCC(C)C2 (stereo unspecified)	-1	3	3	-13	0
Cc1ccc(C(=O)OCC(=O)Nc2ccccc2Cl)c(O)c1	0	3	0	-4	1
Cc1nc2ccccc2n1CCOc1ccc([N+](=O)[O-])cc1	1	-10	-3	-40*	2
SMILES	TRHR agonist	D1 potentiator	TRHR enhancer	D1 antagonist	D1 ag
COc1ccc2c(c1)c1c(c(=O)n(Cc3ccccc3)c(=O)n1CC(=O)Nc1cc(C)cc(C)c1)n2C	0	0	3	2	1
CC(C)(C)OC(=O)N1CCCN(C(=O)Nc2ccc(C(F)(F)F)cc2)CC1	-1	-4	-9	-31*	4
c1ccc(-c2ccccc2OCCCCN2CCCCCC2)cc1	0	-12	3	-35*	28
Cc1cc2ncn(S(=O)(=O)N3CCCCC3)c2cc1C	0	-3	-5	-33*	-1
CCN(CC)C(=O)c1ccc(CS(=O)(=O)Cc2ccccc2)cc1	1	0	-6	-31*	7
Cc1nc2ccc(S(=O)(=O)N(CC(=O)Nc3cccc(Cl)c3)Cc3ccccc3)cc2s1	1	-5	1	-16	7
COc1nnc(-c2ccc(C)c(S(=O)(=O)NC(C)C)c2)c2ccccc12	-1	6	0	4	5
CC(C)Oc1cccc(C(=O)NC(=S)NCc2cccnc2)c1	-2	-3	40*	-6	0
COC(=O)C1=NN(C(=O)c2cccc(Br)c2)C(O)(c2ccc(Cl)cc2)C1 (stereo unspecified)	16	1	2	-9	106*
CC1=C(c2ccc(C)cc2)S(=O)(=O)N(Cc2ccc(C(=O)Nc3ccc(F)cc3C)cc2)C1=O	0	-2	6	9	0
COc1cccc(NC(=O)CSc2nc3ccccc3c(=O)n2C)c1	-1	7	-4	1	50*
Cc1csc(N/N=C/c2ccc([N+](=O)[O-])cc2)n1	2	-1	-2	-35*	7
Cc1nnc(SCC(=O)NCc2ccccc2F)c2nn(-c3ccc(Cl)cc3)c(C)c12	19	8	-2	8	1
Cc1c(/C=N\NC(=O)C2COc3ccc(C(C)(C)C)cc3O2)c2ccccc2n1C (stereo unspecified)	1	-12	-24	-86*	-1
Cc1cc2cc(C#N)c(SCC(=O)Nc3nonc3C)nc2cc1C	2	-2	2	-9	9
O=C(NC1CCN(Cc2ccccc2)CC1)c1ccccc1	0	-21	-5	-19	2
COc1ccc(Cl)cc1NC(=O)NCC1CCN(Cc2cc(C)ccc2C)CC1	1	-9	1	-31*	30
CC1CCN(CCCCOc2ccc(C(C)(C)C)cc2)CC1	2	-7	-3	-4	41*
O=C(O)c1cc(-c2ccc(Br)s2)nc2ccccc12	0	2	2	0	2
CCN(Cc1ccccc1)C(=O)CN1C(=O)CSc2ccc(S(=O)(=O)N(CC)CC)cc21	0	-3	-8	16	0
